# Reference: ChEMBL document CHEMBL3988442, “University of Dundee, Small-Polar-MMV Screening Library” (2021)
# About 1,000 (1.4%) of roughly 69,000 compounds showed an effect of 50% or more. What follows is part of a selection rich in strong results, with near analogues and random picks from the rest.
# System: Leishmania donovani
# Assay: Leishmania intramacrophage assay
# Type: functional, organism-based
# Parameters: scale not given: in the data most compounds retested in dose-response had high values
smiles,measurement,setting,value
CCc1nc2c(N3CCC4(CC3)CNC(=O)C4)ncnc2o1,Percent Effect,"30.3 µM, […]",11.46%
CCc1nc2c(N3CCC4(CC3)CC(=O)N(CC)C4)ncnc2o1,Percent Effect,"30.3 µM, […]",0.202%
CCc1nc2c(N3CCC4(CC3)CC(=O)N(CC(C)C)C4)ncnc2o1,Percent Effect,"30.3 µM, […]",71.44%
CCOCC(=O)N1CCOCC2(CCN(c3ncccn3)C2)C1.O=C(O)C(F)(F)F (stereo not drawn),Percent Effect,"30.3 µM, […]",-3.02%
OCCC1CN(C2CCC2)CCN1C1CCCC1 (stereo not drawn),Percent Effect,"30 µM, 30.03 µM",24.92%
Clc1ccccc1CCN1CCN(c2ccc3nncn3n2)CC1,Percent Effect,30 µM,7.685%
O=C(CN1CCCC(c2ccn[nH]2)C1)Nc1nc2c(s1)CCCC2 (stereo not drawn),Percent Effect,"30.3 µM, […]",57.39%
O=C(CN1CCCC(c2ccn[nH]2)C1)Nc1nc2c(s1)CCC2 (stereo not drawn),Percent Effect,"30.3 µM, […]",51.08%
O=C(CN1CCCC(c2ccn[nH]2)C1)Nc1nncs1 (stereo not drawn),Percent Effect,"30.3 µM, […]",11.72%
Cc1cc(C2CCCN(CC(=O)Nc3nc4c(s3)CCC4)C2)n[nH]1 (stereo not drawn),Percent Effect,"30.3 µM, […]",34.8%
Cc1nnc(NC(=O)CN2CCCC(c3ccn[nH]3)C2)s1 (stereo not drawn),Percent Effect,"30.3 µM, […]",-18.19%
O=C(CN1CCCC(c2ccn[nH]2)C1)N1CCCc2ccccc21 (stereo not drawn),Percent Effect,"30.3 µM, […]",-7.148%
CN(C)CCN1C(=O)CC[C@@H]2[C@H]1CCN2C(=O)c1ccc(C#N)cc1.O=C(O)C(F)(F)F,Percent Effect,"30.3 µM, […]",2.551%
Cc1ccc(CN(CCCn2ccnc2)Cc2c[nH]cn2)s1.O=C(O)CC(O)(CC(=O)O)C(=O)O,Percent Effect,"30 µM, 30.03 µM",29.23%
CCc1ccc(CN(CCCn2ccnc2)Cc2ccc(C)s2)o1.O=C(O)CC(O)(CC(=O)O)C(=O)O,Percent Effect,"30 µM, 30.03 µM",12.85%
CC(NC(=O)N(C)Cc1ccsc1)c1ccc2c(c1)OCO2 (stereo not drawn),Percent Effect,"30 µM, 30.03 µM",29.16%
O=C(Nc1nncs1)NC1CCOc2ccccc21 (stereo not drawn),Percent Effect,"30 µM, 30.03 µM",-9.341%
Cn1cc(CN2CC[C@H]3O[C@@H](COCc4cccnc4)CC[C@H]32)cn1.O=C(O)C(F)(F)F.O=C(O)C(F)(F)F,Percent Effect,"30.3 µM, […]",18.07%
O=C(COc1ccccc1)NCC1CCN(Cc2ccsc2)CC1,Percent Effect,"30.3 µM, […]",8.301%
CCCS(=O)(=O)N1C[C@@H]2CN(Cc3ccoc3)CCO[C@@H]2C1.O=C(O)C(F)(F)F,Percent Effect,"30.3 µM, […]",15.12%
Cc1ccc(OCCCC(=O)Nc2nonc2C)cc1C,Percent Effect,"30.3 µM, […]",1.215%
Cc1ccsc1CCNC(=O)CCC(=O)NC1CCCC1,Percent Effect,"30.3 µM, […]",16.22%
Cc1ncsc1-c1nc(-c2cccc(CN3CCOCC3)c2)no1,Percent Effect,"30.3 µM, […]",19.67%
Cc1nnsc1-c1nnc2sc(C3CCC3)nn12,Percent Effect,"30.3 µM, […]",11.99%
Cc1nn2c(-c3snnc3C)nnc2s1,Percent Effect,"30.3 µM, […]",93.73%
Cc1nnsc1-c1nnc2sc(C(C)C)nn12,Percent Effect,"30.3 µM, […]",39.28%
CCN1CCN(Cc2ccnc(-c3cccnc3)n2)CC1.O=C(O)CC(O)(CC(=O)O)C(=O)O,Percent Effect,"30 µM, 30.03 µM",7.725%
Cc1ncsc1C(=O)N(C)Cc1ccsc1,Percent Effect,30 µM,23.48%
CCc1nc(NCC(=O)N2CCOCC2)c2c(n1)c(C)nn2CC,Percent Effect,"30 µM, 30.03 µM",6.056%
Cc1cc(NC(=O)NCC(C)N2CCc3ccccc32)no1 (stereo not drawn),Percent Effect,"30 µM, 30.03 µM",27.07%
CN(Cc1cccnc1N)Cc1cccc2ncccc12,Percent Effect,"30.3 µM, […]",48.64%
CN(Cc1cccc(CCN)c1)Cc1cccc2ncccc12,Percent Effect,"30.3 µM, […]",68.5%
CN(Cc1cccc(OCCO)c1)Cc1cccc2ncccc12,Percent Effect,"30.3 µM, […]",37.97%
CN(CCCc1cnn(C)c1)C(=O)C1CCC(=O)N(C2CCCC2)C1 (stereo not drawn),Percent Effect,"30.3 µM, […]",11.37%
COCCN1CCC(CNC(=O)C2(S(C)(=O)=O)CCCC2)CC1,Percent Effect,"30.3 µM, […]",19.2%
COCCN(C)C(C(=O)O)c1ccc(F)c(C)c1 (stereo not drawn),Percent Effect,"30.3 µM, […]",7.085%
CC(C)NC(=O)C1CN(Cc2ccc(F)cc2)CC12CCOCC2.O=C(O)C(F)(F)F (stereo not drawn),Percent Effect,"30.3 µM, […]",44.53%
NC(CC1CCCC1)c1ccc(Oc2ccccc2)cc1 (stereo not drawn),Percent Effect,"30.3 µM, […]",99.72%
OC(CN1CCN(CC2CCCCC2)CC1)c1ccccc1 (stereo not drawn),Percent Effect,"30.3 µM, […]",24.85%
Cl.NC(CC1CCCC1)c1ccccc1 (stereo not drawn),Percent Effect,"30.3 µM, […]",14.4%
CC(C)N(C)Cc1cc(=O)n2c(n1)CN(S(=O)(=O)C1CC1)CCC2.O=C(O)C(F)(F)F,Percent Effect,"30.3 µM, […]",28.49%
CC(C)N1CCO[C@@H]2CN(C(=O)Cc3cccs3)CC[C@@H]2C1.O=C(O)C(F)(F)F,Percent Effect,"30.3 µM, […]",50.53%
CN1CCO[C@@H]2CN(C(=O)Cc3cccs3)CC[C@@H]2C1.O=C(O)C(F)(F)F,Percent Effect,"30.3 µM, […]",32.46%
CC(C)N1CCO[C@@H]2CN(C(=O)NCc3ccccc3)CC[C@@H]2C1.O=C(O)C(F)(F)F,Percent Effect,"30.3 µM, […]",17.12%
CCOC(=O)c1nnc2ccccc2c1N1CCN(CC)CC1,Percent Effect,"30.3 µM, […]",18.05%
COc1ccc(-n2ccnc2-c2cnc(N(C)C)nc2)cc1OC,Percent Effect,"30.3 µM, […]",25.02%
CCS(=O)(=O)c1ccc(N2CCC(NC(C)=O)CC2)cc1,Percent Effect,"30 µM, 30.03 µM",-2.976%
CCS(=O)(=O)c1ccc(N2CCC(NC(=O)CC3CCCC3)CC2)cc1,Percent Effect,"30.3 µM, […]",22.19%
CCS(=O)(=O)c1ccc(N2CCC(NC(=O)C(C)SC)CC2)cc1 (stereo not drawn),Percent Effect,"30.3 µM, […]",27.86%
CCS(=O)(=O)c1ccc(N2CCC(N)CC2)cc1,Percent Effect,"30.3 µM, […]",63.99%
CCS(=O)(=O)c1ccc(N2CCC(NC(=O)CCC(C)C)CC2)cc1,Percent Effect,"30 µM, 30.03 µM",63.78%
CCNC(=O)NC1CCN(c2ccc(S(=O)(=O)CC)cc2)CC1,Percent Effect,"30.3 µM, […]",12.14%
CC(=O)NCCNCc1cn(CCN2CCSCC2)nc1C,Percent Effect,"30.3 µM, […]",28.55%
CN1C[C@H]2CN(Cc3cccc(OC(F)(F)F)c3)CCN2C1=O,Percent Effect,"30.3 µM, […]",-1.989%
O=C(Cc1cc2c(cc1Br)OCCO2)NC1CCS(=O)(=O)C1 (stereo not drawn),Percent Effect,"30.3 µM, […]",5.517%
CC(=O)c1ccc(C(=O)N2C[C@@H]3CC[C@H](C2)N(Cc2ccccc2)C3)s1,Percent Effect,"30.3 µM, […]",9.144%
COc1cc(F)cc(CNC(=O)Nc2ccn(CC(F)F)n2)c1,Percent Effect,"30.3 µM, […]",16%
Cc1cc2c(c(-c3cnccn3)c1)OC(CN)C2 (stereo not drawn),Percent Effect,"30.3 µM, […]",26.74%
NCC1Cc2cc(-c3cncc(C(=O)N4CCCCC4)n3)cc(F)c2O1 (stereo not drawn),Percent Effect,"30.3 µM, […]",-28.1%
NCC1Cc2cc(-c3cncc(C(=O)N4CCOCC4)n3)cc(Cl)c2O1 (stereo not drawn),Percent Effect,"30.3 µM, […]",7.347%
NCC1Cc2cc(Cl)cc(-c3cncc(C(=O)N4CCCCC4)n3)c2O1 (stereo not drawn),Percent Effect,"30.3 µM, […]",74.83%
Cc1cc2c(c(-c3cncc(C(=O)N4CCCC4)n3)c1)OC(CN)C2 (stereo not drawn),Percent Effect,"30.3 µM, […]",74.06%
Cc1cc2c(c(-c3c[nH]c(C)n3)c1)OC(CN)C2 (stereo not drawn),Percent Effect,"30.3 µM, […]",38.87%
